The values that follow come from PubChem BioAssay AID1565 (Sanford-Burnham Center for Chemical Genomics, 2009).

By inhibition is commonly meant the relative decrease from the control value, in per cent.

About 3,200 (1.1%) of roughly 290,000 compounds were called active. The sample as a whole holds a higher share of actives than the screen did. Unmarked numbers belong to inactive results. No stated cut-off is given here; in the data, active means inhibition above about 60%; inactive means the rest.

For the assay, the target named is Phosphoethanolamine/phosphocholine phosphatase (Homo sapiens) (UniProt Q8TCT1). Description: PubChem AID 1565. The note with it: recombinant PHOSPHO1, absorbance phosphatase assay; at 13.3 µM; active compounds read high.
Chain of Phosphoethanolamine/phosphocholine phosphatase (Homo sapiens) (Q8TCT1 whole entry, looked up): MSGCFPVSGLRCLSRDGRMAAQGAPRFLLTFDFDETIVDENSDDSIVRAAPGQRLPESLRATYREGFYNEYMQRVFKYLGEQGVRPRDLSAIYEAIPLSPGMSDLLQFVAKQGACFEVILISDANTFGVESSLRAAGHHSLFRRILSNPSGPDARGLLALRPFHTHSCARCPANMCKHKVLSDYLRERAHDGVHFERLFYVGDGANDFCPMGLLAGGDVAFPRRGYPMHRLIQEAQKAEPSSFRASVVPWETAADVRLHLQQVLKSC
As to `COc1cc(OC)c(C2=NOC(C(=O)Nc3c(C)n(C)n(-c4ccccc4)c3=O)C2)cc1Cl` (stereo unspecified), the inhibition is 64.2% (active). On to `CC(C)CCNC(=O)c1ccc2c(Cl)c3c(nc2c1)CCC3`, for which the inhibition was 23.9%. On to `Cn1c(-c2sc3cc(C(F)(F)F)cnc3c2-c2ccccc2)n[nH]c1=S`, for which the inhibition was 96.2% (active). As to `COC(=O)c1ccc(/C=C2/C(=O)Oc3ccccc32)cc1`, the inhibition is 32.5%. For `CC1CCCCC1NC(=O)/C(C#N)=C/C=C/c1ccccc1[N+](=O)[O-]` (stereo unspecified), the inhibition is -11.2%. For `Cc1sc2ncn(CC(=O)NCCCC(=O)NCc3ccc(F)cc3)c(=O)c2c1C`, the inhibition was 31.9%. Take `C/C(=C\c1ccccc1)C1NC(=O)c2c(sc3c2CCCC3)N1` (stereo unspecified): the inhibition was 12.2%.

Consider `O=C(CSc1nnc(-c2ccco2)n1CC1CCCO1)c1ccccc1` (stereo unspecified), for which the inhibition is 69.4% (active). Then `N#Cc1ccccc1S(=O)(=O)N1CCN(C(=O)c2cc(-c3ccccc3)nn2-c2ccccc2)CC1`, with 14.5%; and `Clc1cccc(CN2COc3c(cc(Cl)c4cccnc34)C2)c1`, with -4%; and `CCCCCn1c(=O)[nH]c2cc(C(=O)NCCCN3CCCCC3C)ccc2c1=O` (stereo unspecified), with 26.1%. `Oc1ccccc1/C=N/n1c(-c2cccs2)n[nH]c1=S`: the inhibition is 106% (active). Then `O=C(NC1CC1)c1ccc2c(c1)NC(=O)c1ccccc1S2`, with 0.7%; and `CSc1ccc(S(=O)(=O)N2CCC(C(=O)NCCc3ccccc3)CC2)cc1`, with 13.8%. With `CCc1nc2cccnc2n1-c1ccc(C(=O)O)cc1`, the inhibition is 35.1%. In the case of `CCOc1ccc(CN2CCC(n3nccc3NC(=O)C3CC3)CC2)cc1CO`, the inhibition is 12.7%. As for `CC1CCN(C(=S)NC(=O)c2ccccc2Br)CC1`, the figure is 17.4%; as for `O=C(COC(=O)/C=C/c1cccs1)NC1CCCCC1`, 51%. As to `COc1ccc(CNC(=O)COc2cccnc2[N+](=O)[O-])cc1`, the inhibition was 39.9%. As for `NS(=O)(=O)c1ccc(NC(=O)COC(=O)c2ccc(Cl)nc2)cc1`, the figure is 8.4%. For `COC(=O)[C@@H]1CC(O)CN1C(=O)C12CC3CC(CC(C3)C1)C2` (stereo partly specified), the inhibition was 24.2%. Turning to `O=C(CSc1nnc(-c2cccnc2)n1CCc1ccccc1)NCc1ccccc1`, the inhibition was 1.5%. On to `Cc1cc(C)c(C#N)c(N2CCC(C(N)=O)CC2)n1`, for which the inhibition is -42.6%.

For the compound `COc1ccc(NS(=O)(=O)c2ccc3oc(SCC(N)=O)nc3c2)cc1`, the inhibition is 6.3%. As for `Cc1cc(=O)[nH]c(S)c1C#N`, the inhibition was 71.4% (active). On to `Cn1c(-c2sccc2OCc2cccc(C(F)(F)F)c2)n[nH]c1=S`, for which the inhibition was 36.7%.

For `COC(=O)c1sc(=S)n(-c2ccc(Cl)cc2)c1C`, the inhibition is -2.1%. As for `Cc1nonc1NC(=O)c1oc2ccccc2c1C`, the figure is 24%; as for `COc1cc(/C=N/N2CCN(c3ccccc3)CC2)ccc1OC(C)=O`, 13.8%; as for `CS(=O)(=O)NCc1ccc(C(=O)NCc2ccccc2)cc1`, -10%. `Cc1cc(NC(=O)CSc2nc3c(cc2C#N)CCCCC3)no1`: the inhibition is 56%.

With `Cc1ccc(N(C(=O)CNC(=O)c2ccco2)C(C(=O)NC2CCCC2)c2ccncc2)cc1` (stereo unspecified), the inhibition was 43.5%.

Take `CCOCCCN(C)C1CCN(C(=O)c2oc3ccccc3c2NC(=O)Cc2cccc([N+](=O)[O-])c2)CC1`: the inhibition is 16.9%. For `CSc1ccc(CNC(=O)c2ccc(NC(=O)C3=CSCCO3)cc2)cc1`, the inhibition was 69% (active). Then `CC(C)(C)c1ccc(SCCc2ccncc2)cc1`, with 13.8%; and `Cc1cccc(CNS(=O)(=O)c2ccc(-c3cnc(C4CC4)o3)cc2)c1`, with 32.9%. Then `CC(C)CC(CCc1ccccc1)OS(N)(=O)=O` (stereo unspecified), with 4%; and `N#Cc1ccc(S(=O)(=O)NCC(=O)OCC(=O)NCCc2ccccc2)cc1`, with 28.7%. Then `CCn1c(COc2ccccc2)nnc1SCC(=O)NCc1ccco1`, with 19.2%; and `O=c1[nH]c(CSc2ncc(-c3ccc(F)cc3)n2Cc2ccco2)nc2ccccc12`, with 67.4% (active). Regarding `Cc1ccc(OCc2n[nH]c(=S)n2-c2ccc(C)cc2)cc1`, the inhibition is -0.8%.

In the case of `CCCCNC(=O)CN1C(=O)NC(Cc2ccccc2)(Cc2ccccc2)C1=O`, the inhibition was 35%. For `CCOC(=O)c1sc(=S)n2c1[nH]c(=O)c1ccc(C(=O)OC)cc12`, the inhibition was 98.7% (active). Regarding `O=C(CNc1cccc(S(=O)(=O)N2CCCCC2)c1)Nc1ccccc1F`, the inhibition is 42.8%. For `Cc1nc(SCC(=O)N2CCc3ccccc3C2)c2c(C)c(C)sc2n1`, the inhibition is 9.7%. As for `CCCC(=O)N1CCN(c2nnc(-c3ccc(C)cc3)c3ccccc23)CC1`, the figure is 30.8%; as for `Cc1ncn(C23CC4CC(CC(O)(C4)C2)C3)n1`, 12.9%. Consider `COc1cccc2cc(C(=O)NCc3ccc(C)cc3)c(=N)oc12`, for which the inhibition is 37.7%. For the compound `O=C(CSc1cccc2cccnc12)N/N=C/c1cccnc1`, the inhibition was -11.2%.

As to `Cn1c(SCC(=O)N2CCCC2)nnc1-c1cccs1`, the inhibition was 67.9% (active). In the case of `COc1ccc(C2NC(=O)N(C)C(C)=C2[N+](=O)[O-])cc1` (stereo unspecified), the inhibition was 14.1%.

Take `C/C=C(/C)C(=O)OC1Cc2c(ccc3ccc(=O)oc23)OC1(C)C` (stereo unspecified): the inhibition is 8.5%. As for `COC(=O)C1CCCCN1C(=O)c1ccc(OC2CCN(C(C)=O)CC2)c(OC)c1` (stereo unspecified), the inhibition was 57.6%. Turning to `COc1ccccc1OCCNC(=O)CCNC(=O)c1ccccc1Cl`, the inhibition is 23.8%. Then `CCn1c(Cc2ccccc2)nnc1SCc1nc2ccccc2c(=O)[nH]1`, with 6.3%. `C/C(=N\Nc1cccc(C(=O)O)c1)c1ccc2c(c1)Nc1ccccc1S2`: the inhibition was 81.3% (active). Then `COc1ccc(Cl)cc1NC(=O)CN1CCN(C(=O)N2CCOCC2)CC1`, with 4.5%; and `Cc1cccc(NS(=O)(=O)c2ccc(-c3cnc(C4CC4)o3)cc2)c1`, with 36.8%. With `CCOC(=O)Cc1csc(SCc2cc(=O)oc3cc(O)ccc23)n1`, the inhibition is -13.2%.

For the compound `N#Cc1ccc(C2N=C(c3ccccc3)NO2)cc1` (stereo unspecified), the inhibition is 30.4%. Then `COc1cc(C(=O)NCc2nnc(SCC(=O)c3ccc(Cl)cc3)o2)cc(OC)c1OC`, with 43.5%. Consider `COc1cccc(C(=O)N/N=C(\C)c2cccc(NC(=O)c3ccc(F)cc3)c2)c1OC`, for which the inhibition is 65.8% (active). Then `O=C(CCN1C(=O)C2C3CCC(C3)C2C1=O)Nc1ccc(Cl)cc1Cl` (stereo unspecified), with 26.6%.

Consider `Cc1ccc(C)c(S(=O)(=O)Nc2cccc(-n3cnnn3)c2)c1`, for which the inhibition is 34.8%. Turning to `O=C(c1ccccc1)c1ccc(C(=O)N2CCN(c3ccccc3)CC2)cc1`, the inhibition is 70.6% (active). Take `O=C(CSc1nc(C2CC2)nc2ccccc12)Nc1cccc(O)c1`: the inhibition is 15.1%. `CC1(C)Oc2ccc3ccc(=O)oc3c2/C(=N/O)C1=O`: the inhibition is 50.4%. For `CCCc1nn2c(=O)cc(CSCC(=O)Nc3cccc(C)c3)nc2s1`, the inhibition was 24%.

For the compound `Cc1ccc(S(=O)(=O)C(C#N)c2nc3ccccc3nc2N2CCCC2)cc1C` (stereo unspecified), the inhibition was 95.8% (active). As for `O=C(CSc1nnc(CNC(=O)c2ccc(F)cc2)o1)Nc1ccc2c(c1)OCO2`, the inhibition was -23.1%. Consider `N#C/C=C/N1CCN(Cc2ccc3c(c2)OCO3)CC1`, for which the inhibition is 15.6%. With `COC(=O)c1sc(N)c(C(=O)OC)c1COC(=O)CNS(=O)(=O)c1ccc(C)cc1`, the inhibition was 1.7%.

For `COC(=O)c1ccc(CNC(=O)C2CCC(=O)N(Cc3ccccn3)C2)cc1` (stereo unspecified), the inhibition is 11.9%. With `Cc1ccc(N(CC(=O)NCC2CCCO2)C(=O)CNS(=O)(=O)c2ccc(Cl)cc2)cc1` (stereo unspecified), the inhibition is 32.5%.

Regarding `CCc1cccc(C)c1NC(=O)CSc1nnc(-c2ccco2)n1N`, the inhibition was 22.6%.

Consider `O=C(C1CCCN(S(=O)(=O)c2ccc([N+](=O)[O-])cc2)C1)N1CCCCC1` (stereo unspecified), for which the inhibition is 52.6%. `COc1ccc(NC(=O)C2CCC(CNS(=O)(=O)c3csc(C(N)=O)c3)CC2)cc1OC` (stereo unspecified): the inhibition is 48.8%. As for `COCc1cc(=O)oc2cc(NS(=O)(=O)c3ccc(C)cc3)ccc12`, the figure is 22.5%; as for `Cc1cc(C)nc(NC(=O)C(C)N2C(=O)c3ccccc3C2=O)n1` (stereo unspecified), -12.8%. `FC(F)(F)c1cccc(Cc2noc(CN3CCC(N4CCCCC4)CC3)n2)c1`: the inhibition was 51.8%.

Regarding `CCNC(=O)CCc1nc(-c2ccc(C)cc2)no1`, the inhibition is 12.3%. Turning to `Cc1ccc(C)c(NC(=O)c2cc(-c3cc(C)cc(C)c3O)n[nH]2)c1`, the inhibition is 41.9%. Regarding `Cc1nn(C)c(C)c1C(C)NC(=O)c1ccc(OC2CCN(Cc3ccccn3)CC2)cc1` (stereo unspecified), the inhibition is 18.5%. As for `CCOC(=O)c1cc(C(=O)Nc2ccc(S(=O)(=O)Nc3ccc(OC)cc3)cc2)nn1C`, the figure is 28.7%; as for `S=c1[nH]nc(-c2cccs2)n1/N=C/c1cccs1`, 56.2%. Take `Cc1n[nH]c(=S)n1/N=C/c1ccc(Br)o1`: the inhibition was 99.1% (active). As for `Cc1ccc(NC(=O)CCC(=O)N/N=C/c2ccco2)c(C)c1`, the figure is -4.9%; as for `COc1cc(CC(=O)NCc2cccs2)cc(OC)c1OC`, 1%. Regarding `CC(NC(=O)CSc1nc2c(cc1C#N)CN(C)CC2)c1ccccc1` (stereo unspecified), the inhibition was 95.3% (active).

As for `CC1(C)CCc2nc(SCc3ccccc3)c(C#N)cc2C1`, the inhibition was 15%. Consider `CCCCCCC(=O)Nc1nc(C)c(-c2csc(Nc3cc(Cl)ccc3OC)n2)s1`, for which the inhibition was 96.2% (active).

As to `Cc1sc2ncn(CC(=O)NCCCC(=O)N3CCN(c4ccccc4F)CC3)c(=O)c2c1C`, the inhibition was 2.2%.

For `CC(=O)Nc1ccc(N2C(=O)CC(Sc3nccc(C)n3)C2=O)cc1` (stereo unspecified), the inhibition was 19.2%.

On to `Cc1nc2ccc(S(=O)(=O)N(C)CC(=O)NC(C)c3ccccc3)cc2s1` (stereo unspecified), for which the inhibition was 64% (active). `CCOc1cc(N2CCOCC2)c(OCC)cc1NC(=O)COc1cccc2cccnc12`: the inhibition is 23.3%. Consider `COc1ccc2[nH]c(C(=O)N3CCN(C)CC3)c(C)c2c1`, for which the inhibition is 18.7%.
